A selection: hits, their analogues and other compounds. The true share with any hit is near 2.9%.
HePTP inh – blocks human HePTP tyrosine phosphatase; P35236; recombinant HePTP phosphatase activity, OD absorbance; inhibition, % at 20 µM; 110,000 tested, 0.64% active; in the data active = inhibition above about 50%;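 also: plate controls were vehicle for no effect and reference inhibitor for full effect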
ERb coact inh – ER-beta (human) coactivator binding inhibition | Q92731 | TR-FRET ER-beta LBD / SRC1-Cy5 peptide binding; receptor agonist-loaded with 1 µM estradiol | inhibition, % at 25.6 µM | 86,000 tested, 1.3% active | AID 633;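 active = compounds whose percent inhibition of the receptor-coactivator binding signal exceeds about 50% in the single-dose screen, limit read from the data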;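 also: 0% = receptor plus peptide wells without compound and 100% = peptide-only wells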
Target sequence (Q92731 whole entry, looked up, the tested form may be a part): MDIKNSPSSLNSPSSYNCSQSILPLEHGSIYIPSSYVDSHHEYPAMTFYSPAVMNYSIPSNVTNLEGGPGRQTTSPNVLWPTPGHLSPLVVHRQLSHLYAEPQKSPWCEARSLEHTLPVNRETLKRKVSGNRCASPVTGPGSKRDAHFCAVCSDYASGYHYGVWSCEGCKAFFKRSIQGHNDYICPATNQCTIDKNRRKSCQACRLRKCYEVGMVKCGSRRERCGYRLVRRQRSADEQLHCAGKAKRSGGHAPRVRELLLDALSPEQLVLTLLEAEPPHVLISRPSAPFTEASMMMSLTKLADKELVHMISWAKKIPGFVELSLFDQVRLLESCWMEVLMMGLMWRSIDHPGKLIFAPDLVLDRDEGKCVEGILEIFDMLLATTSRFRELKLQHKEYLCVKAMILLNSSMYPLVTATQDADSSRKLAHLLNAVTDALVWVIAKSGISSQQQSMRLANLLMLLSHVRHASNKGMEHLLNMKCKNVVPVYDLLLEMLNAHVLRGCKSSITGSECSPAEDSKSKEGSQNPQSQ
ERa SRC1 pot – ER-alpha (human) coactivator binding potentiation; P03372; TR-FRET ERalpha-LBD/SRC-Cy5 coactivator binding, 2 h; 100 = basal binding, no effect; AID 639; 86,000 tested, 1.3% active; coactivator binding (% of control), % at 25.6 µM; in the data active = activity above about 200%;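 also: binding measured in presence of low estradiol as agonist stimulus; 0% = peptide alone without receptor and 100% = receptor with peptide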
ERa coact inh – ER-alpha (human) coactivator binding inhibition; TR-FRET ER-alpha LBD / SRC-1 peptide, estradiol-bound; inhibition, % at 25.6 µM; 86,000 tested, 1.7% active; AID 629; in the data active = inhibition above about 50%;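 also: 0% = receptor plus peptide control and 100% = peptide only without receptor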
Calb biofilm kill – kills Candida albicans biofilms | C. albicans biofilm + clotrimazole, Alamar Blue | inhibition, % at 6 µM | 85,000 tested, 0.14% active | AID 834;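 active = inhibition above 20%; inactive = inhibition below 20%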;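 also: preformed 24 hr biofilms exposed to compound for 48 hr; 0% = biofilm without compound and 100% = blank killed by clotrimazole plus chlorhexidine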
Smad3 inh – blocks human Smad3 binding to FoxH1 peptide; 88,000 tested, 0.29% active; inhibition, % at 25 µM; TR-FRET Smad3/Dy647-FoxH1 peptide binding, europium anti-His;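 active = compounds that reduce the energy-transfer binding signal between the protein and its labelled peptide by more than half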;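 also: 0% = Smad3 plus labelled peptide maximal FRET and 100% = peptide-only background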
* = called active by the depositor; nt = no result shown; [ ] = another dose, or the depositor's remark.

SMILES | HePTP inh | ERb coact inh | ERa SRC1 pot | ERa coact inh | Calb biofilm kill | Smad3 inh
N#Cc1nc(-c2ccc(OCc3ccc(Cl)cc3)cc2)oc1NCc1cccnc1 | 6 | 24 | 130 | 51* | nt | -1
COc1ccc2ccccc2c1/C=C1\SC(=S)N(Cc2ccccc2)C1=O | 7 | nt | nt | nt | nt | nt
S=C(Nc1ccc(N2CCOCC2)cc1)Nc1ccc2nc(-c3ccco3)c(-c3ccco3)nc2c1 | nt | 89*[fluorescence artefact?] | 14 | 68*[fluorescence artefact?] | 0 | -17
Cn1c(=O)oc2cc(S(=O)(=O)N3CCCC(C(=O)Nc4ccccn4)C3)ccc21 (stereo not drawn) | nt | -2 | 109 | 4 | 8 | 3
COC(=O)c1ccc(Cn2nc(C)cc2C)cc1 | nt | -4 | 91 | -7 | -1 | 5
Cc1c(C(=O)NCCc2ccccc2)cccc1[N+](=O)[O-] | -6 | nt | nt | nt | nt | nt
CC(=O)Nc1nc2n(n1)C(c1ccc(Cl)cc1)C=C(C)N2 (stereo not drawn) | 11 | 7 | 98 | 9 | 3 | 63*
Cc1cnn(-c2nc(-c3ccccc3)cc(-c3ccc(F)cc3)n2)c1 | 6 | nt | nt | nt | nt | nt
CC(=O)N(C1=C(N2CCCCC2)C(=O)c2ccccc2C1=O)c1ccc(Br)cc1 | 0 | nt | nt | nt | nt | nt
O=C(Nc1ccccc1C(=O)O)c1cncc(Br)c1 | nt | -3 | 77 | -9 | -3 | -6
CCn1nc(C)c(NC(=O)CSc2nnc(-c3ccco3)n2C)c1C | 1 | 2 | 119 | 6 | 11 | 4
Cc1ccc(NC(=O)/C(=C/c2cccc([N+](=O)[O-])c2)NC(=O)C2CCCCC2)c(C)c1 | nt | 28 | 64 | 55* | 6 | -5
COc1ccc2[nH]c3nc(SCc4nnc(-c5ccccc5)o4)nnc3c2c1 | 0 | 52*[fluorescence artefact?] | 54 | 85*[fluorescence artefact?] | -3 | 7
Cc1cc(C)nc(NC(=O)CSc2nn(C)c(=S)s2)n1 | -6 | 33 | 47 | 65* | 6 | 8
Cc1ccc(-n2nnnc2SCC(=O)Nc2c(C)n(C)n(-c3ccccc3)c2=O)cc1 | 1 | -17 | 110 | -19 | 6 | 19
CCCOc1ccc(-c2nnc(-c3cccs3)o2)cc1 | nt | 17 | 215*[fluorescence artefact?] | 15 | 7 | -76
O=C(COc1cccc(Cl)c1)Nc1nc(-c2ccc(S(=O)(=O)N3CCOCC3)cc2)cs1 | nt | 7 | 202* | -1 | 3 | 10
Cc1ccc(C)c(OCCCCN2CCOCC2)c1C | -12 | nt | nt | nt | nt | nt
O=C1c2ccccc2NC(c2ccc3c(c2)OCCO3)N1c1ccc2c(c1)OCCO2 (stereo not drawn) | 0 | 0 | 97 | -4 | 3 | 14
CCC(=O)N1N=C2c3cc(OC)ccc3CCC2C1c1ccc(N(C)C)cc1 (stereo not drawn) | -6 | nt | nt | nt | nt | nt
COc1ccc(C(=O)Oc2c(CN3CCOCC3)cc(Cl)c3cccnc23)cc1 | -6 | 7 | 114 | 1 | 9 | 23
O=C(O)c1ccccc1/C=N/N=C1c2ccccc2-c2ccccc21 | nt | nt | nt | nt | nt | 62*
C=CCc1cccc2cc(C(=O)Nc3cccc(C(=O)O)c3)c(=O)oc12 | 90* | nt | nt | nt | nt | nt
O=C(Cc1ccccc1)Nc1nc(=O)c2ccccc2s1 | nt | 25 | 88 | -4 | 3 | -19
Cc1cc(C)nc(NS(=O)(=O)c2ccc(NC(=S)NC(=O)c3ccc(Br)cc3)cc2)n1 | 5 | nt | nt | nt | nt | nt
SMILES | HePTP inh | ERb coact inh | ERa SRC1 pot | ERa coact inh | Calb biofilm kill | Smad3 inh
CC1CC(C(F)(F)C(F)(F)F)n2nc(C(=O)O)cc2N1 (stereo not drawn) | 5 | 76*[fluorescence artefact?] | 29 | 64* | 1 | 3
Cc1oc(C(=O)O)cc1COc1cccc2cccnc12 | 6 | 59*[fluorescence artefact?] | 99 | 20 | 3 | 4
CCOC(=O)C1=NN(C(=O)c2cccc([N+](=O)[O-])c2)C(O)(c2ccc(Cl)cc2)C1 (stereo not drawn) | 104* | nt | nt | nt | nt | nt
NC(=O)N/N=C(\C=C\c1ccccc1)C1(O)CCCCC1 | 8 | nt | nt | nt | nt | nt
O=C(CSc1nnc(Nc2ccccc2)s1)NCc1ccco1 | 3 | 16 | 103 | -9 | 0 | -11
Cc1nc(SCC(=O)Nc2nnc(-c3ccccc3)s2)n[nH]1 | 2 | nt | nt | nt | nt | nt
C/C(=N\NC(=O)CCN1CCN(C)CC1)c1ccc(O)cc1 | 2 | nt | nt | nt | nt | nt
C=CCN1C(=O)/C(=C/c2ccc(Br)cc2)S/C1=N\c1nnc(CC)s1 | 4 | nt | nt | nt | nt | nt
CCc1nnc(NC(=O)CSc2nnc(-c3ccccc3NC(=O)c3ccccc3)o2)s1 | 7 | 31 | 285*[fluorescence artefact?] | 22 | 10 | 35
CC(OCc1ccccc1)C(NC(=O)OC(C)(C)C)C(=O)NCCc1c[nH]c2ccccc12 (stereo not drawn) | -2 | nt | nt | nt | nt | nt
COc1cc(NC(=O)COc2ccc(-n3cnnn3)cc2)c(OC)cc1Cl | 4 | 67*[fluorescence artefact?] | 44 | 77* | 4 | 23
CCOC(=O)/C=C1\SCC(=O)N1Cc1nnc(-c2ccccc2Br)o1 | 15 | 42 | 59 | 59*[fluorescence artefact?] | 7 | -5
Cc1cc(Cl)c(S(=O)(=O)Nc2ccc3c(c2)OCO3)cc1OCC(=O)NC1CCCCC1 | nt | 7 | 80 | 8 | 5 | -8
CCN(CC)CCNC(=O)C1(c2ccccc2)CCOCC1 | 1 | nt | nt | nt | nt | nt
COc1ccc(NC(=O)c2ccccc2Cl)cc1Cl | -2 | nt | nt | nt | nt | nt
Cc1onc(-c2ccccc2)c1C(=O)Nc1ccccc1Oc1ccccc1 | 5 | nt | nt | nt | nt | nt
CC[n+]1c(/C=C/c2ccc(-c3ccc([N+](=O)[O-])cc3)o2)ccc2ccccc21 | -12 | nt | nt | nt | nt | nt
Cc1cc(C)c2nc(SCC(=O)N3CC(=O)Nc4ccccc43)c(C#N)cc2c1 | nt | 33 | 461*[fluorescence artefact?] | 28 | 10 | 6
CC1(C)Cc2c(sc3ncnc(NCc4ccccc4)c23)CO1 | 105* | nt | nt | nt | nt | nt
Nc1nonc1-c1ncc(-c2ccc(Br)cc2)nn1 | 4 | nt | nt | nt | nt | nt
COc1ccc(-n2c(SCC(=O)N3CCCC3)nc3c([nH]c4ccccc43)c2=O)cc1 | -2 | 60*[fluorescence artefact?] | 124 | 87* | 6 | -8
O=C(COC(=O)CCCN1C(=O)c2ccccc2C1=O)Nc1ncc(Cl)cc1Cl | 0 | 58*[fluorescence artefact?] | 48 | 69*[fluorescence artefact?] | 9 | 7
COC(=O)c1ccccc1NS(=O)(=O)c1ccc2c3c(cccc13)C(=O)N2 | 2 | -6 | 91 | 5 | 3 | 1
O=c1cc(-c2cc(O)c3c(O)c4ccccc4c(O)c3c2O)c(=O)c2c(=O)c3ccccc3c(=O)c1=2 | 84* | nt | nt | nt | nt | nt
O=C(O)c1cccc(NC(=O)c2ccc3ccccc3n2)c1 | 8 | nt | nt | nt | nt | nt
SMILES | HePTP inh | ERb coact inh | ERa SRC1 pot | ERa coact inh | Calb biofilm kill | Smad3 inh
Cc1oc2c(C)c(O)ccc2c(=O)c1-c1cnn(-c2ccccc2)c1 | nt | 60*[fluorescence artefact?] | 181 | 70*[fluorescence artefact?] | 2 | 1
Cc1nc(NCc2ccc3c(c2)OCO3)c2nnn(Cc3ccccc3)c2n1 | 7 | 27 | 154 | 63*[fluorescence artefact?] | 5 | 3
COc1ccc(NS(=O)(=O)c2ccc(N)c(C(=O)O)c2)cc1 | 2 | 19 | 69 | 57*[fluorescence artefact?] | 8 | 41
CCOc1ccccc1Nc1nc2ccccc2n2cnnc12 | 5 | 43 | 368*[fluorescence artefact?] | 25 | 14 | -1
O=C(CSc1nc2c([nH]c3ccccc32)c(=O)n1-c1ccccc1)N1CCOCC1 | 5 | -5 | 141 | 3 | 1 | 10
COc1ccc(-c2noc(-c3ccc(Br)o3)n2)cc1OC | 6 | -1 | 387*[fluorescence artefact?] | -2 | -2 | -27

Source: PubChem BioAssay
